Molecules are shown by their SMILES. About 83,000 compounds went through this panel and 20% of them were active in at least one assay; those are over-represented in the sample as a whole.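 Method: cells in 96-well plates; compound added at one concentration; 48 h incubation; percent growth measured; values under 10 scored active.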 Values without a mark were called inactive. Calls of active or inactive are those of the source.

Test in all cases: NCI-60 one-dose screen, 48 h (100 = growth as untreated, 0 = no growth, -100 = all killed)
Details in all cases: 10 µM

The test system of assay [1] is 786-0 renal.
In assay [2] the test system is MALME-3M melanoma.
In assay [3] the test system is MDA-MB-231 breast.
Assay [4] deals with SF-268 CNS.
Assay [5] relates to SF-295 CNS.
For assay [6], the system named is UACC-257 melanoma.
The subject of assay [7] is UACC-62 melanoma.
Assay [8] concerns SK-MEL-2 melanoma.
In assay [9] the test system is EKVX NSCLC.
Assay [10] deals with SN12C renal.
Assay [11] concerns UO-31 renal.
The subject of assay [12] is TK-10 renal.
Assay [13] has as its system CAKI-1 renal.
Assay [14] has as its system A498 renal.
The test system of assay [15] is OVCAR-8 ovarian.
Assay [16] has as its system OVCAR-5 ovarian.
In assay [17] the test system is IGROV1 ovarian.
The subject of assay [18] is OVCAR-3 ovarian.
Assay [19] relates to HS 578T breast.
For assay [20], the system named is NCI/ADR-RES ovarian.

Turning to `Nc1nnc(-c2c[nH]c3ncc(Br)cc23)c(-c2c[nH]c3ccc(Br)cc23)n1`, the growth in assay [1] is 36.2%; in assay [2] it was 56.1%; in assay [3], 65%; in assay [4] it was 46%; in assay [5], 44.7%; in assay [6] it was 71%. For the same molecule, the growth in assay [7] is 24.4%; in [8], 7.13% (active); in [9], 46.2%; in assay [10], 46.9%; in assay [11], 32.6%; in [12], 67.8%. The growth was 28.1% in assay [13]; -13% (active) in assay [14]; 34% in [15]; 62.1% in [16]; 36.5% in [17]; 4.38% (active) in [18]. Further, the values for the growth in assay [19] and in assay [20] were 24.7% and 52.9%, respectively.

Turning to `Fc1ccc(-c2csc(Nc3cccc(Nc4nc(-c5ccc(F)cc5)cs4)c3)n2)cc1`, the growth in assay [1] was 68.8%; in assay [2], 83%; in [3] it was 64.6%; in assay [4] it was 57.9%; in assay [5] it was 90.4%; in assay [6], 74.6%. In addition, the growth in assay [7] is 57.1%; in assay [8] it was 34.7%; in assay [9], 39.8%; in assay [10] it was 47.2%; in [11] it was 31.3%; in [12], 94.5%. For the same molecule, the growth was 46.4% in assay [13]; 78.3% in assay [14]; 67.9% in [15]; 65.5% in assay [16]; 41.8% in [17]; 57.5% in [18]. The growth in [19] is 69.3%; in assay [20] it was 63.7%.

In the case of `O=C(c1ccc(Cl)cc1)C(c1c[nH]c2ccccc12)c1c[nH]c2ccccc12`, the growth in assay [1] was -87.6% (active); in assay [2], -91.5% (active); in assay [3], 3.98% (active); in assay [4] it was 9.45% (active); in assay [5] it was 14.5%; in assay [6] it was -39.8% (active). The growth was -53.4% (active) in [7]; -66.5% (active) in assay [8]; -69% (active) in assay [9]; -59.7% (active) in [10]; -94.6% (active) in assay [11]; -62.2% (active) in [12]. The growth in assay [13] is -90.3% (active); in assay [14], 58.9%; in assay [15], -92.8% (active); in [16], -60.7% (active); in [17], -19.4% (active); in assay [18], -84% (active). For the same molecule, the values for the growth in assay [19] and in assay [20] were 27.2% and 11%, respectively.
